Test results from PubChem BioAssay AID652175 (National Center for Advancing Translational Sciences (NCATS), 2013).
Results filed as inconclusive are left out. Values without a mark were called inactive. Active and inactive are the calls of the source. Calls follow the shape of the dose curve; as a rule, active = well fitted inhibition curve with a large enough effect; inconclusive = small, poorly fitted or top-dose-only effect; inactive = no such curve, though single readings can be large or run the other way.

Assay: qHTS Assay for Lipid Storage Modulators: S3 Assay against Probe and Analogs
Conditions: Drosophila S3 cells, BODIPY lipid droplet fluorescence, 18-24 h, oleic acid added to induce droplets; series mostly up to 46.1 µM; activity, negative = lipid storage inhibition: at the top concentration
Text: Storing lipids as a reservoir for energy or the anabolism of elementary metabolites is a common feature of probably all cells and is conserved from bacteria to humans. The universal cellular lipid storage organelle is the so-called lipid storage droplet (LD). Although ubiquitous, LDs share a simple structure composed of a hydrophobic core that harbors the storage lipids, which is shielded by a droplet-specific phospholipid monolayer to which proteins are attached. The current model of LD biogenesis involves an incorporation of the lipid core into the membrane leaflets of the endoplasmic reticulum (ER) followed by a subsequent budding-like maturation of a LD, which ultimately pinches off. Once released, LD volume can increase by localized lipogenesis or fusion of existing droplets. Storage lipids are re-mobilized enzymatically by lipase activity. Lipase regulation in the adipocyte is heavily studied and involves multiple components including catecholamine signaling, the LD-associated proteins Perilipin and comparative gene identification-58 (CGI-58) and at least two lipases named hormone sensitive lipase (HSL) and adipocyte triglyceride lipase (ATGL). LD regulation outside of the adipocyte is poorly understood and only few components are known. However, there is an urgent need to learn more about ectopic fat depots as mislocalized storage of lipids, for example in the liver or muscle, is an eminent health problem associated with insulin resistance or the metabolic syndrome. We developed a laser-scanning cytometer assay to enable 1,536-well screening and combined the results of the small molecules screen with an RNAi database based on lipid storage. In this assay we tested analogs of the probe against the original qHTS assay, which involved drosophila melanogaster cells (S3), to see if these small molecules could disrupt lipid storage. NIH Molecular Libraries Probe Production Centers Network [MLPCN] NIH Chemical Genomics Center [NCGC] MLPCN Grant: MH085686 Assay Submitter (PI): Mathias Beller, Max-Planck-Institut fur Biophysikalische Chemie
qHTS was performed with embryonic Drosophila S3 cells (Bloomington Drosophila Genomics Resource Center [DGRC]). We dispensed 4 uL of cells at 1.25 x 10^6 cells/mL into LoBase Aurora COC 1,536-well plates (black walled, clear bottom) with a bottle-valve solenoid-based dispenser (Aurora) to obtain 5,000 cells/well. Triacsin C (Sigma-Aldrich T-4540), an inhibitor of long-chain fatty acyl CoA synthetase that blocks synthesis of triglycerides, was used as a positive control for lipid under-storage. A total of 23 nL of compounds dissolved in DMSO at different concentrations were transferred to the assay plates using a Kalypsys pin tool equipped with a 1,536-pin array containing 10-nL slotted pins (FP1S10, 0.457-mm diameter, 50.8 mm long; V&P Scientific). The final DMSO concentration was 0.46%. One microliter of oleic acid at 400 uM (Calbiochem, #4954) was added to induce lipid droplet formation in the cells, and the plates were lidded with stainless steel rubber gasket lined lids containing pinholes. After 18-24 h incubation at 25 0C and 95% humidity, 4 uL of the BODIPY lipid dye 493/503 (1:2000, Molecular Probes) and the Cell Tracker Red CMTPX dye (Life Technologies, # 34552) were added to the wells to stain lipid droplets and enumerate cell number, respectively. Fluorescence was detected by excitation of the fluorophores with a 488-nm laser on an Acumen Explorer (TTP Lab Tech). The total intensity in channel 1 (500-530 nm) reflected lipid droplet accumulation. Cells were detected using channel 3 (575-640 nm) with 5-um width and 100-um depth filters. The ratio of the total intensity in PMT channel 1 over total intensity of channel 3 was also calculated. Percent activity was computed relative to an internal control (100% inhibited lipid droplet deposition due to the presence of 20 uM Triacsin C), which was added to 32 wells/plate.

| SMILES | activity, negative = lipid storage inhibition | Potency |
| --- | --- | --- |
| CCOc1ccc(CCNC(=O)c2ccc(C(=O)c3ccccc3)cc2)cc1OCC | 46.7% | – |
| CCOc1ccc(CCNC(=O)c2cc3ccncc3n2Cc2cccc(C)n2)cc1OCC | -100% | – |
| CCOc1ccc(CCNC(=O)c2cc3ccccc3n2Cc2ccccn2)cc1OCC | – | 118 nM (active) |
| CCOc1ccc(CCNC(=O)c2ccc(Oc3ccccc3)cc2)cc1OCC | 43.3% [at 38.8 µM] | – |
| CCOc1ccc(CCNC(=O)c2ccccc2)cc1OCC | 33.3% | – |
| CCOc1ccc(CCNC(=O)c2cc3sccc3n2Cc2ccc(F)cc2F)cc1OCC | – | 16.6 nM (active) |
| CCOc1ccc(CCNC(=O)c2cc3ccccc3n2Cc2cccc(C)c2)cc1OCC | – | 3.3 nM (active) |
| CCOc1ccc(CCNC(=O)c2cc3ccccc3n2Cc2cccc(C)n2)cc1OCC | – | 13.2 nM (active) |
| CCOc1ccc(CCNC(=O)c2cc3sccc3n2CCN(C)C)cc1OCC | – | 2350 nM (active) |
| CCOc1ccc(CCNC(=O)c2cc3cnccc3n2Cc2cccc(C)n2)cc1OCC | -27.6% | – |
| CCOc1ccc(CCNC(=O)c2cc3ccccc3n2CCN2CCOCC2)cc1OCC | -100% | – |
